Test results published in PubChem BioAssay (EPA / NIEHS).
The source made the active and inactive calls. How the source made its calls: active means hit-call score of the fitted dose curve at least 0.9, where 1 is the maximum; inactive means score below 0.9.

Assays:
[1] = ATG_GRE_CIS: Attagene CIS-FACTORIAL HepG2 Assay for human Glucocorticoid Response Elements (GRE) (AID 2282947); details: HepG2 GRE cis-reporter, Attagene multiplex mRNA; actives raise or lower the signal
Summary of the method: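 Following 24 h chemical exposure of transiently transfected HepG2 cells, total RNA was reverse-transcribed and reporter cDNA amplified, fluorescently labelled and sized by capillary electrophoresis. Signal gain or loss was fitted relative to DMSO vehicle.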

[2] = ATG_ISRE_CIS: Attagene CIS-FACTORIAL HepG2 Assay for human Interferon Regulatory Factor 1 (IRF1) binding to an Interferon-Stimulated Response Element (ISRE) (AID 2282948); details: HepG2 ISRE cis-reporter (Attagene), mRNA transcription readout; actives raise or lower the signal
Summary of the method: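 Quantitation relies on labelled RT-PCR fragments separated by capillary electrophoresis. Human HepG2 cells bearing cis-promoter reporter constructs were treated 24 h; DMSO served as baseline for bidirectional fitting.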

[3] = ATG_M_32_CIS: Attagene CIS-FACTORIAL HepG2 Assay for M32 Transcription Factor (Internal Marker) (AID 2282949); details: HepG2 Attagene cis-factorial M32 reporter, mRNA; actives raise or lower the signal;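 further: background control marker of the multiplexed CIS panel rather than a real target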
Summary of the method: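 HepG2 cells transiently transfected with multiplexed cis-regulated reporter units, dosed 24 h. Reporter mRNA quantified by RT-PCR, 6-FAM labelling, HpaI digestion and capillary electrophoresis; bidirectional fit vs DMSO.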

[4] = ATG_M_06_CIS: Attagene CIS-FACTORIAL HepG2 Assay for M06 Transcription Factor (Internal Marker) (AID 2282950); details: HepG2 Attagene CIS-FACTORIAL M06 internal marker reporter; actives raise or lower the signal
Summary of the method: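 HepG2 cells transiently transfected with cis-regulated multiple reporter transcription units were exposed to chemical for 24 h; reporter mRNA was quantified by RT-PCR, 6-FAM primer labelling, HpaI digestion and capillary electrophoresis, fitted bidirectionally against DMSO.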

[5] = molecular target: Hypoxia-inducible factor 1-alpha (Homo sapiens) (UniProt Q16665); assay: ATG_HIF1a_CIS: Attagene CIS-FACTORIAL HepG2 Assay for human Hypoxia Inducible Factor 1 (HIF1A) (AID 2282951); details: HepG2 Attagene cis-factorial HIF1a reporter transcription; actives raise or lower the signal
Chain of Hypoxia-inducible factor 1-alpha (Homo sapiens) (Q16665 whole entry, looked up): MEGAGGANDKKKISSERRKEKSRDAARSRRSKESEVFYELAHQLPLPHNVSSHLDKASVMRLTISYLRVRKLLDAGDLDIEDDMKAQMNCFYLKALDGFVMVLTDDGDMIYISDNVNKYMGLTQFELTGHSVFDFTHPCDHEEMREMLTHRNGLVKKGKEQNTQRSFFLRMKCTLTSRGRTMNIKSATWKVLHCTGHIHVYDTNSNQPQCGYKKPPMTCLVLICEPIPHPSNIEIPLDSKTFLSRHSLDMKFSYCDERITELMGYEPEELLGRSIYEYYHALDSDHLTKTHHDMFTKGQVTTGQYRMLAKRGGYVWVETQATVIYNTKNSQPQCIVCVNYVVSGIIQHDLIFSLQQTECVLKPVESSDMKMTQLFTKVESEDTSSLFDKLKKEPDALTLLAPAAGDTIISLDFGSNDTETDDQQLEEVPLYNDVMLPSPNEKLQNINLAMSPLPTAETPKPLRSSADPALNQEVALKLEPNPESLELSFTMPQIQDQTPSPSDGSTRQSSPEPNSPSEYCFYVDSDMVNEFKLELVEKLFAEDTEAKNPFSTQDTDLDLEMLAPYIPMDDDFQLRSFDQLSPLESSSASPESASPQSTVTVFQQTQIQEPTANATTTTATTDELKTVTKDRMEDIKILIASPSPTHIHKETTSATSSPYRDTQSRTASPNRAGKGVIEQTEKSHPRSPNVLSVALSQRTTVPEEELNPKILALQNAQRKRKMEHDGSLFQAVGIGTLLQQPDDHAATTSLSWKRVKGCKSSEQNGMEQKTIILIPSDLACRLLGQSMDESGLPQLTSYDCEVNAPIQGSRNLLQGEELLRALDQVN
Summary of the method: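 Fluorescence intensity of capillary-separated, 6-FAM-labelled reporter amplicons gives mRNA induction in HepG2 cells carrying transfected cis-promoter reporter units; cells exposed 24 h, responses fitted up or down from DMSO.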

[6] = molecular target: Heat shock factor protein 1 (Homo sapiens) (UniProt Q00613); assay: ATG_HSE_CIS: Attagene CIS-FACTORIAL HepG2 Assay for human Heat Shock Transcription Factor 1 (HSE) (AID 2282953); details: HepG2 HSE cis-reporter, Attagene RNA transcription; actives raise or lower the signal
Chain of Heat shock factor protein 1 (Homo sapiens) (Q00613 whole entry, looked up): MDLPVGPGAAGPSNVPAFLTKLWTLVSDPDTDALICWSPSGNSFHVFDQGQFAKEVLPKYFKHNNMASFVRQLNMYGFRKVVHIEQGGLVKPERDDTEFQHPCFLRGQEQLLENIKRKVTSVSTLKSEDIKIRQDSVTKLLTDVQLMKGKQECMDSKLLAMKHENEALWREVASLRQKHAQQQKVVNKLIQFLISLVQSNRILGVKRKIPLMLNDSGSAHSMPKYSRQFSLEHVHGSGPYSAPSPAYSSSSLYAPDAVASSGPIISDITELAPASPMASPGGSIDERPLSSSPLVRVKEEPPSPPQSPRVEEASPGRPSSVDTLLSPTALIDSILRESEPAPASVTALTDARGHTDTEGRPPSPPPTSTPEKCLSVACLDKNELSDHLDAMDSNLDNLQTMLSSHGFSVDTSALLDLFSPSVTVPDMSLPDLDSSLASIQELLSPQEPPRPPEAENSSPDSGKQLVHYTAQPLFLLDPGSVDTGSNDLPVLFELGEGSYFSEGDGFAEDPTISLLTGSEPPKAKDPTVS
Summary of the method: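 HepG2 cells transiently transfected with multiple reporter transcription units under cis-regulatory promoter control, measuring endogenous transcription factor activity. After 24 h chemical exposure, reporter mRNA quantified by RT-PCR, fluorescent labelling, HpaI digestion and capillary electrophoresis; bidirectional fit versus DMSO.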

[7] = ATG_MRE_CIS: Attagene CIS-FACTORIAL HepG2 Assay for human Metal Responsive Element (MRE) (AID 2282954); details: HepG2 MRE cis-reporter transcription, Attagene multiplex; actives raise or lower the signal
Summary of the method: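 Step one: transfect HepG2 with cis-regulated reporter units. Step two: dose 24 h. Step three: isolate RNA, RT-PCR, 6-FAM label, HpaI digest, capillary electrophoresis. Fit bidirectionally to DMSO.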

[8] = molecular target: Paired box protein Pax-6 (Homo sapiens) (UniProt P26367); assay: ATG_Pax6_CIS: Attagene CIS-FACTORIAL HepG2 Assay for human Paired Box 6 (PAX6) (AID 2282956); details: HepG2 CIS-FACTORIAL PAX6 reporter transcription, RNA readout; actives raise or lower the signal
Chain of Paired box protein Pax-6 (Homo sapiens) (P26367 whole entry, looked up): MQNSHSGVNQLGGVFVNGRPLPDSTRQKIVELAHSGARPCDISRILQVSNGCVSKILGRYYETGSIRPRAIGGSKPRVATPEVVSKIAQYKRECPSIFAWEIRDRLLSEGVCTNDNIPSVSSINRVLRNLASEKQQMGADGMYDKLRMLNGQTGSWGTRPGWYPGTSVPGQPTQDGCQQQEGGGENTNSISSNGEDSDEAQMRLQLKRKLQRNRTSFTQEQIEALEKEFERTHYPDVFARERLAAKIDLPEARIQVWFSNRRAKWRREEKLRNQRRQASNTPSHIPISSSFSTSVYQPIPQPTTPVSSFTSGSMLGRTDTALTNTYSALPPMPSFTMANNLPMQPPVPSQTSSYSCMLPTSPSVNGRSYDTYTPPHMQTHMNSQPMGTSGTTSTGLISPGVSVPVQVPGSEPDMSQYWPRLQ
Summary of the method: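 After twenty-four hours of chemical exposure, transfected HepG2 cells are harvested for RNA. Cis-promoter reporter transcripts are amplified, fluorescently labelled and sized by capillary electrophoresis, with gain and loss of signal scored against DMSO.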

[9] = ATG_PXRE_CIS: Attagene CIS-FACTORIAL HepG2 Assay for human Pregnane X Receptor Element (PXRE) (AID 2282957); details: HepG2 Attagene CIS-FACTORIAL PXRE reporter, mRNA; actives raise or lower the signal
Summary of the method: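 Transfect HepG2 with MRTUs (cis promoter elements); dose chemical, incubate 24 h; isolate RNA, RT with oligo(dT), PCR, 6-FAM label, HpaI cut, CE. Gain/loss fit vs DMSO.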

[10] = ATG_PPRE_CIS: Attagene CIS-FACTORIAL HepG2 Assay for human Peroxisome Proliferator-activated Response Element (PPRE) (AID 2282958); details: HepG2 PPRE cis-element reporter, Attagene transcription factor profiling; actives raise or lower the signal
Summary of the method: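 In this cell-based multiplex, a PPRE cis element drives a reporter sequence in transiently transfected HepG2 cells. Following 24 h treatment, labeled cDNA amplicons are sized and quantified by capillary electrophoresis, with DMSO defining baseline.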

[11] = ATG_RORE_CIS: Attagene CIS-FACTORIAL HepG2 Assay for human RAR-related Orphan Receptor Element (RORE) (AID 2282959); details: HepG2 Attagene cis-factorial RORE reporter, mRNA; actives raise or lower the signal
Summary of the method: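 Endogenous factor activity at a cis response element is read as reporter transcript levels in HepG2 cells, 24 h post-dose. Transcripts are quantified by RT-PCR with capillary electrophoresis, and data fitted in both directions against DMSO.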

[12] = ATG_Sox_CIS: Attagene CIS-FACTORIAL HepG2 Assay for human SRY-box transcription factor (SOX) (AID 2282960); details: HepG2 Attagene cis-factorial SOX reporter, mRNA; actives raise or lower the signal
Summary of the method: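 Measures mRNA induction of a SOX1-associated reporter in HepG2 after 24 h dosing. Fluorescently labelled RT-PCR fragments are separated by capillary electrophoresis, and gain or loss relative to DMSO control is fitted.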

[13] = molecular target: Transcription factor Sp1 (Homo sapiens) (UniProt P08047); assay: ATG_Sp1_CIS: Attagene CIS-FACTORIAL HepG2 Assay for human Specificity Protein 1 (Sp1) (AID 2282961); details: HepG2 Sp1 cis-reporter transcription, actives raise or lower the signal
Chain of Transcription factor Sp1 (Homo sapiens) (P08047 whole entry, looked up): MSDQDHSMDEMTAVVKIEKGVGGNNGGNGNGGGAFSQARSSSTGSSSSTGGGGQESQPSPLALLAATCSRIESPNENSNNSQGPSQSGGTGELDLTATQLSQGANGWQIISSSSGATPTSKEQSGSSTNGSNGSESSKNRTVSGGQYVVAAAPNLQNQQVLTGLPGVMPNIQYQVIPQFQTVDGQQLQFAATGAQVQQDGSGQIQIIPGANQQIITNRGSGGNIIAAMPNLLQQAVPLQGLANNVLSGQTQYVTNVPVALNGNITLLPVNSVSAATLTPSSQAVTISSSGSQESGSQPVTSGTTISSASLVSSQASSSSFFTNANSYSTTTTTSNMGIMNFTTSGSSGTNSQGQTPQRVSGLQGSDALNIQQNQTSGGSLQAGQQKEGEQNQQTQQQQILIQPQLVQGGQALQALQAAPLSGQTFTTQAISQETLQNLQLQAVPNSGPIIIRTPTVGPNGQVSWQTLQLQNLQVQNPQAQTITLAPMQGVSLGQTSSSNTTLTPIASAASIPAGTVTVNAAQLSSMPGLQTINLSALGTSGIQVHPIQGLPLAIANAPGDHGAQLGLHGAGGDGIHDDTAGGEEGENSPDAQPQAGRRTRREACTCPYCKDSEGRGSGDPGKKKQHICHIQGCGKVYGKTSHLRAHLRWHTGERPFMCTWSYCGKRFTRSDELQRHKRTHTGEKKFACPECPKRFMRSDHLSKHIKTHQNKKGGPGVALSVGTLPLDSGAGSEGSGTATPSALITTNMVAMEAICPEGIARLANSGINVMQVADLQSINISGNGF
Summary of the method: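 Cells: HepG2, transiently transfected with cis-regulated multiplexed reporters. Exposure: 24 h. Detection: reporter transcripts amplified, fluorescently labeled, restriction-digested and sized by capillary electrophoresis. Analysis: bidirectional fit relative to DMSO.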

[14] = ATG_SREBP_CIS: Attagene CIS-FACTORIAL HepG2 Assay for human Sterol Regulatory Element Binding (SREBP) (AID 2282962); details: HepG2 Attagene cis-factorial SREBP reporter, mRNA; actives raise or lower the signal
Summary of the method: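 Twenty-four hours after chemical dosing of transfected HepG2 cultures, reporter RNA was converted to cDNA, amplified, end-labelled with 6-FAM and resolved by capillary electrophoresis. Responses were fitted relative to DMSO.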

[15] = molecular target: Signal transducer and activator of transcription 3 (Homo sapiens) (UniProt P40763); assay: ATG_STAT3_CIS: Attagene CIS-FACTORIAL HepG2 Assay for human Signal Transducer and Activator of Transcription 3 (STAT3) (AID 2282963); details: HepG2, Attagene cis-factorial STAT3 reporter transcription; actives raise or lower the signal
Chain of Signal transducer and activator of transcription 3 (Homo sapiens) (P40763 whole entry, looked up): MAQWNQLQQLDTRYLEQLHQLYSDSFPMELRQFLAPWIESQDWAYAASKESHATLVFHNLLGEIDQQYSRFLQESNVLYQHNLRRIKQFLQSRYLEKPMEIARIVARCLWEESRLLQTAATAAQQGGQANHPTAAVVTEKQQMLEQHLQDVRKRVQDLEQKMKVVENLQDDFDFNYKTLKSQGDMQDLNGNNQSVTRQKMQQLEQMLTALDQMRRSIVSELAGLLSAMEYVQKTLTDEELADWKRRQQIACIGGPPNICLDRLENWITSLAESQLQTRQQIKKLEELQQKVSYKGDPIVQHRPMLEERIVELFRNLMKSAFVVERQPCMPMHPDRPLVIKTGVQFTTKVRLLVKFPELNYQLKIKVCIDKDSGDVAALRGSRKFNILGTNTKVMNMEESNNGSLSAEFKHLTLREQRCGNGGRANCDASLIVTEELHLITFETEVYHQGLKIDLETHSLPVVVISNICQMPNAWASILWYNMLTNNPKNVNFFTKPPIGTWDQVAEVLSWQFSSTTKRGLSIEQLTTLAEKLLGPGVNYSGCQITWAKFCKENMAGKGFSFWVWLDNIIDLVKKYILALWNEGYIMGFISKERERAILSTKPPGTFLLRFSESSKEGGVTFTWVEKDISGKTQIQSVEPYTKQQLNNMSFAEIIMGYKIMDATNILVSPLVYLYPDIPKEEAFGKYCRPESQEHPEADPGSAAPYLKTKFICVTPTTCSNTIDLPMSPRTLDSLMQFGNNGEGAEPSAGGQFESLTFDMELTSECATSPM
Summary of the method: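 Transcript-level reporter assay. HepG2 transient MRTU transfection, 24 h exposure, fluorescence detection after RT-PCR and CE; DMSO baseline.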

[16] = ATG_TA_CIS: Attagene CIS-FACTORIAL HepG2 Assay for human TA Basal Promoter (AID 2282964); details: HepG2 Attagene CIS-factorial TA basal promoter reporter; actives raise or lower the signal
Summary of the method: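 HepG2 cells transiently transfected with multiplexed cis-promoter reporter units, dosed 24 h. Reporter mRNA measured by RT-PCR, 6-FAM labelling, HpaI digestion and capillary electrophoresis; bidirectional fit versus DMSO baseline, serving as background control.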

[17] = ATG_TCF_b_cat_CIS: Attagene CIS-FACTORIAL HepG2 Assay for human T-Cell-Factor with beta-catenin (TCF/b-cat) (AID 2282965); details: HepG2 TCF/beta-catenin cis-reporter transcription, actives raise or lower the signal
Summary of the method: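 Using capillary electrophoresis as the read-out, labelled reporter cDNA fragments from transiently transfected HepG2 were sized and quantified. Exposure lasted 24 hours; activity in either direction was referenced to DMSO.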

[18] = molecular target: Hepatocyte nuclear factor 6 (Homo sapiens) (UniProt Q9UBC0); assay: ATG_HNF6_CIS: Attagene CIS-FACTORIAL HepG2 Assay for human Hepatocyte Nuclear Factor 6 (HNF6) (AID 2282952); details: HepG2 Attagene cis-factorial HNF6 reporter transcription; actives raise or lower the signal
Chain of Hepatocyte nuclear factor 6 (Homo sapiens) (Q9UBC0 whole entry, looked up): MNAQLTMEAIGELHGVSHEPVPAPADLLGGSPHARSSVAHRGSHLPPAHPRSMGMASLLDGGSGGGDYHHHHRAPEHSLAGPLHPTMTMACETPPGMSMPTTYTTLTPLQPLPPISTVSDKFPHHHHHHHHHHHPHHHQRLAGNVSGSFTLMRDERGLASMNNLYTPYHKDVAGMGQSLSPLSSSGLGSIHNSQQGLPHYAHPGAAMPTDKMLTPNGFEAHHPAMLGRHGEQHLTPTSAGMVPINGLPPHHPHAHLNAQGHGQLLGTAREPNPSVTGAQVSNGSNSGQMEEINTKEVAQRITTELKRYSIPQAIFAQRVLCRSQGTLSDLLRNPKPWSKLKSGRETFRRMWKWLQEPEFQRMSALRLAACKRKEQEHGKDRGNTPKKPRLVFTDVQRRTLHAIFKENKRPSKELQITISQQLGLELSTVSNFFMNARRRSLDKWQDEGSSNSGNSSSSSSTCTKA
Summary of the method: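 HepG2, transient MRTU transfection (cis promoters); 24 h chemical exposure; total RNA → oligo(dT) RT → PCR → 6-FAM labelling → HpaI cut → CE; bidirectional fit vs DMSO.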

[19] = ATG_PBREM_CIS: Attagene CIS-FACTORIAL HepG2 Assay for human Phenobarbital-responsive Enhancer Module (PBREM) (AID 2282955); details: HepG2 PBREM cis-reporter, Attagene multiplexed transcription; actives raise or lower the signal
Summary of the method: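 Cells were transfected with cis-element reporter units and treated for 24 h, after which RNA was extracted and reporter transcripts measured by RT-PCR and capillary electrophoresis.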

Measured: AC50

CCOc1ccccc1OCC
inactive: [1] | [2] | [3] | [4] | [5] | [6] | [7] | [8] | [10] | [11] | [12] | [13] | [14] | [15] | [16] | [17]
active: [9] 24.9 µM

Nc1cccc(S(=O)(=O)c2cccc(N)c2)c1
inactive: [1] | [2] | [3] | [4] | [5] | [18] | [7] | [19] | [8] | [9] | [10] | [12] | [13] | [14] | [15] | [16] | [17]

CC(C)(C)c1n[nH]c(=S)n(N)c1=O
active: [9] 44.2 µM
inactive: [1] | [2] | [3] | [4] | [5] | [18] | [7] | [19] | [8] | [11] | [12] | [13] | [14] | [15] | [16] | [17]

CCCCCCCCCC=O
inactive: [1] | [2] | [3] | [4] | [18] | [6] | [7] | [8] | [9] | [11] | [12] | [13] | [15] | [16] | [17]
active: [5] 19.8 µM | [10] 46.1 µM

S=C(S)NCCNC(=S)S
inactive: [1] | [2] | [3] | [4] | [5] | [6] | [7] | [8] | [9] | [11] | [12] | [13] | [15] | [16] | [17]

O=C(O)c1ccc(C(=O)O)cc1
inactive: [1] | [2] | [4] | [5] | [18] | [6] | [7] | [19] | [8] | [9] | [10] | [11] | [12] | [13] | [14] | [15] | [16] | [17]

C[C@]12CC[C@H]3[C@@H](CCC4=CC(=O)CC[C@@]43C)[C@@H]1CC[C@@H]2C(=O)CO
active: [2] 100 µM | [6] 60.1 µM | [7] 100 µM | [19] 3.31 µM | [8] 100 µM | [9] 1.7 µM | [17] 100 µM
inactive: [1] | [3] | [4] | [18] | [10] | [11] | [12] | [13] | [14] | [15]

O=C(O)CCCCC1CCSS1 (configuration not stated)
inactive: [1] | [2] | [3] | [4] | [18] | [6] | [7] | [8] | [9] | [10] | [11] | [12] | [13] | [14] | [17]

CN(C)c1ccc(O)c2c1C[C@H]1C[C@H]3[C@H](N(C)C)C(=O)C(C(N)=O)=C(O)[C@@]3(O)C(=O)C1=C2O
inactive: [1] | [2] | [3] | [4] | [18] | [7] | [19] | [8] | [9] | [11] | [12] | [13] | [14] | [15] | [16]

Cc1ccc(C(=O)c2cc(O)c(O)c([N+](=O)[O-])c2)cc1
active: [7] 130 µM | [9] 27.5 µM | [10] 21.8 µM
inactive: [1] | [2] | [3] | [4] | [18] | [6] | [19] | [8] | [11] | [12] | [13] | [15] | [16] | [17]

C/C=C(\C)C(=O)OCc1ccccc1
inactive: [1] | [2] | [3] | [4] | [5] | [7] | [8] | [9] | [12] | [13] | [14] | [15] | [16] | [17]

COc1cc(C=O)ccc1OC(=O)C(C)C
inactive: [1] | [2] | [3] | [4] | [18] | [6] | [7] | [8] | [9] | [10] | [11] | [12] | [13] | [14] | [15] | [16] | [17]

Cc1ccccc1C=O
active: [9] 38.2 µM
inactive: [1] | [2] | [4] | [5] | [18] | [6] | [7] | [19] | [8] | [10] | [11] | [12] | [13] | [14] | [16]
